Experimental data published in PubChem BioAssay.
Active and inactive are the calls of the source.

Experiments:
[1] = optical density shifts of acrAB sulA E. coli – strain DRC41, OD650, 48 h, E. coli filamentation inducer project, primary screen (AID 1152); settings: higher = more signal, called active from +8 up or from −8 down;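 further: E. coli MC1000 strain DRC41 lacking acrAB efflux pump and sulA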
[2] = probe aLefty1 binding on compound microarray – biochemical, small-molecule microarray, 635/667 nm fluorescence, primary screen (AID 1153); settings: higher = more signal;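 further: score merges spot fluorescence with signal-to-noise ratio from the scanned slide images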
[3] = plasmodial surface anion channel blockers, osmotic lysis – cell-based, P. falciparum Indochina, OD700, 1 h, primary screen (AID 1154); settings: P. falciparum Indochina infected RBC osmotic lysis, higher = more signal, called active from +8 up or from −8 down
[4] = plasmodial surface anion channel blockers, osmotic lysis – cell-based, P. falciparum Indochina, OD700, 2 h, primary screen (AID 1155);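 further: lysis reports solute entry through the parasite surface anion channel PSAC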; settings: P. falciparum Indochina infected erythrocytes, higher = more signal, called active from +8 up or from −8 down
[5] = changes in parasitized red cell lysis, either direction – P. falciparum Indochina, OD700, 3 h, PSAC antagonist project, primary screen (AID 1156); settings: P. falciparum-infected erythrocytes, osmotic lysis, higher = more signal, called active from +8 up or from −8 down
[6] = plasmodial surface anion channel blockers, osmotic lysis – cell-based, P. falciparum Indochina, OD700, 18 h, primary screen (AID 1157); settings: P. falciparum Indochina infected erythrocytes, osmotic lysis OD700, 18 h; higher = more signal, called active from +8 up or from −8 down
[7] = S6 kinase pathway phospho-S6 level changes – cell-based, A549, cytoblot, luminescence, serum-stimulated, primary screen (AID 1158); settings: 5 h, higher = more signal;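 further: serum-stimulated A549 lung adenocarcinoma cells; signal is phosphorylated S6 detected by cytoblot immunostaining with HRP secondary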
[8] = target: NADPH oxidase 2 (Homo sapiens) (UniProt P04839); assay: compounds shifting NOX2 Amplex Red fluorescence – cell-based, HEK293-NOX2, PMA-stimulated, NOX inhibitor project, primary screen (AID 1159); settings: 45 min, higher = more signal, called active from +8 up or from −8 down; further: test concentration not given here
[9] = target: NADPH oxidase 4 (Homo sapiens) (UniProt Q9NPH5); assay: compounds shifting NOX4 Amplex Red fluorescence – cell-based, HEK293-NOX4, tetracycline-induced, NOX inhibitor project, primary screen (AID 1160); settings: HEK293-NOX4, Amplex Red H2O2 fluorescence, 45 min; higher = more signal, called active from +8 up or from −8 down
[10] = target: NADPH oxidase 5 (Homo sapiens) (UniProt Q96PH1); assay: compounds shifting NOX5 Amplex Red fluorescence – cell-based, HEK293-NOX5, NOX inhibitor project, primary screen (AID 1161); settings: HEK293-NOX5, ionomycin, 45 min, higher = more signal
[11] = compound effects on lung adenocarcinoma cell viability – A549, calcein-AM fluorescence, 48 h, basal, profiling panel (AID 1162); settings: higher = more signal; further: test concentration not given here
[12] = compound effects on differentiated 3T3-L1 adipocyte viability – cell-based, 3T3-L1 adipocytes, calcein-AM fluorescence, 48 h, basal, profiling panel (AID 1163); settings: 3T3-L1 adipocytes viability, higher = more signal; further: test concentration not given here
[13] = compound effects on hepatocellular carcinoma cell viability – HepG2, calcein-AM fluorescence, 48 h, basal, profiling panel (AID 1164); settings: higher = more signal; further: test concentration not given here
[14] = compound effects on multiple myeloma cell viability – MM1S, calcein-AM fluorescence, 48 h, basal, profiling panel (AID 1165); settings: higher = more signal;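 further: viability of MM1S multiple myeloma cells under basal unstimulated conditions; test concentration not given here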
[15] = calcein-AM signal in unstimulated myeloma cells – cell-based, calcein-AM fluorescence, 48 h, PK04 Diversity Set, profiling panel (AID 1166); settings: RPMI8226 myeloma viability, higher = more signal;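 further: cells grown under basal conditions without added stimulus; test concentration not given here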
[16] = JC-1 mitochondrial signal, unstimulated HepG2 cells – cell-based, JC-1 fluorescence, 24 h, 100 nL compound, profiling panel (AID 1167); settings: HepG2 mitochondrial potential, higher = more signal; further: test concentration not given here
[17] = JC-1 mitochondrial signal, unstimulated adipocytes – cell-based, JC-1 fluorescence, 3T3-L1 adipocytes, 24 h, 100 nL compound, profiling panel (AID 1168); settings: JC-1 mitochondrial fluorescence, higher = more signal, called active from +8 up or from −8 down; further: test concentration not given here
[18] = JC-1 mitochondrial signal, unstimulated myeloma cells – cell-based, JC-1 fluorescence, RPMI8226, 24 h, 100 nL compound, profiling panel (AID 1169); settings: JC-1 mitochondrial potential fluorescence, higher = more signal; further: test concentration not given here
[19] = JC-1 mitochondrial signal, unstimulated MM1S myeloma – cell-based, JC-1 fluorescence, 24 h, 100 nL compound, profiling panel (AID 1170); settings: MM1S mitochondrial potential, higher = more signal; further: test concentration not given here
[20] = resazurin metabolic signal in A549 cells – cell-based, resazurin fluorescence, 24 h, PK04 Diversity Set, profiling panel (AID 1171); settings: A549 viability, higher = more signal, called active from +8 up or from −8 down; further: test concentration not given here

Sequence of NADPH oxidase 4 (Homo sapiens) (Q9NPH5 whole entry, looked up): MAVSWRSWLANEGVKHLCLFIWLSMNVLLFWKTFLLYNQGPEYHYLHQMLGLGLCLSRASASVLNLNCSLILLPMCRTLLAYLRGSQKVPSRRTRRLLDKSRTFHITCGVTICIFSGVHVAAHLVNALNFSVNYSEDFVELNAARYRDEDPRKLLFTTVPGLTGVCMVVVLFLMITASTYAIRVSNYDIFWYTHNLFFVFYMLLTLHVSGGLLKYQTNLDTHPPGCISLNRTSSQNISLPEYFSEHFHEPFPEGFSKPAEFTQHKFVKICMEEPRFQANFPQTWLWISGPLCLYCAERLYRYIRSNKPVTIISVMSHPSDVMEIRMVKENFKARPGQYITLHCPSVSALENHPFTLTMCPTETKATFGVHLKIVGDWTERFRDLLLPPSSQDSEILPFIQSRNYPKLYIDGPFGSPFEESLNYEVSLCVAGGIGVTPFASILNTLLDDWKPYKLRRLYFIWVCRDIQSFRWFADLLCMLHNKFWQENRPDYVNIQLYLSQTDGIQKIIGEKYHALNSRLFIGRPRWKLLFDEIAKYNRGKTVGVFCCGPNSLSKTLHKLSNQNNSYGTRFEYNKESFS
Sequence of NADPH oxidase 2 (Homo sapiens) (P04839 whole entry, looked up): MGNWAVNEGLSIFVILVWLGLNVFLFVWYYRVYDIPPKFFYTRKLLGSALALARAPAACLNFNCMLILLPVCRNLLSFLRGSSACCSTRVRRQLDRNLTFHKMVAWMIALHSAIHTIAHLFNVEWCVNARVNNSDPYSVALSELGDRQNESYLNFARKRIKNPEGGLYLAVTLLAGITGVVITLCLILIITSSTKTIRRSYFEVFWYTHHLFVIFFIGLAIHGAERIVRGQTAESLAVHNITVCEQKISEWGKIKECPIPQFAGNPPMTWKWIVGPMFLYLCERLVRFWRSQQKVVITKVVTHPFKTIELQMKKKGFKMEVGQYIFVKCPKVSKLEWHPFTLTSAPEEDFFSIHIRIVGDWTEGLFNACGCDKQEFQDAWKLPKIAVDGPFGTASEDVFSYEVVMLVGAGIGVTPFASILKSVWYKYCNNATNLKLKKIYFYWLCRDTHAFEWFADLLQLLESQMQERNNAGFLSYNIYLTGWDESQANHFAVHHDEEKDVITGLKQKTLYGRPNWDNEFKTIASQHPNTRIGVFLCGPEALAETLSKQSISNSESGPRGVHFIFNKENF
Sequence of NADPH oxidase 5 (Homo sapiens) (Q96PH1 whole entry, looked up): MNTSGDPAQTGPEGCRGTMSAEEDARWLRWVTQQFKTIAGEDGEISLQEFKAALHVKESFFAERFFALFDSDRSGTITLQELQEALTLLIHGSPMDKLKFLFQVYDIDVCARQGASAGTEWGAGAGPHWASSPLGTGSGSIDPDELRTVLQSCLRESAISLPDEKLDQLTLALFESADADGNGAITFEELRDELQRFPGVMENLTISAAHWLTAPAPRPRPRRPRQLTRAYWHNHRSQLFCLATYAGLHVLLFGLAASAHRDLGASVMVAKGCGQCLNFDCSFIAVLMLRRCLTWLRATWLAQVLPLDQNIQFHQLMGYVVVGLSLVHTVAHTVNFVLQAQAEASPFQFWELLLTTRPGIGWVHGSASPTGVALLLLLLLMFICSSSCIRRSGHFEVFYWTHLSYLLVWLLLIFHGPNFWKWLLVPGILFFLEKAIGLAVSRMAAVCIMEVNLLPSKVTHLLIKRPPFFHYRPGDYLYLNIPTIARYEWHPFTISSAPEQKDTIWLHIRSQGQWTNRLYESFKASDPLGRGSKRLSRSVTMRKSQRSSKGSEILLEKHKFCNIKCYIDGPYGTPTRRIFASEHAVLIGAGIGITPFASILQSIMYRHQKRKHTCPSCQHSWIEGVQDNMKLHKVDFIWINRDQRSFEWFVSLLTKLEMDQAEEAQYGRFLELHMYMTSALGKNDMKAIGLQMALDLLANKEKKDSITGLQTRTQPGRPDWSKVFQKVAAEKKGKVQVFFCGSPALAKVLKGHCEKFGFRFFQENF

Row | Structure (SMILES) | z-score [1] | composite z-score [2] | z-score [3] | z-score [4] | z-score [5] | z-score [6] | z-score [7] | z-score [8] | z-score [9] | z-score [10] | z-score [11] | z-score [12] | z-score [13] | z-score [14] | z-score [15] | z-score [16] | z-score [17] | z-score [18] | z-score [19] | z-score [20]
1 | CC(CCN1CCc2nc(-c3ccccc3)c(-c3ccccc3)cc2C1)=NOC(C)CN1CCCCc2nc(C)c(C)cc21 (stereo not given) | -0.934 (inactive) | -0.106 | 1.08 (inactive) | -0.198 (inactive) | 0.281 (inactive) | 0.343 (inactive) | -0.0953 | -0.839 (inactive) | 0.405 (inactive) | 0.108 | 0.646 | 0.659 | 0.797 | -1.82 | -0.19 | 4.98 | -1.28 (inactive) | 0.303 | 0.108 | 0.935 (inactive)
2 | COCCNC(=O)OCC1CCCC2(CC(OC(=O)NCCc3ccc(F)cc3)CC(CCC(=O)N[C@@H](C)C(=O)OC)O2)O1 (stereo not given in full) | 0.622 (inactive) | 0.0547 | -0.577 (inactive) | -0.61 (inactive) | 0.958 (inactive) | 0.565 (inactive) | 0.672 | 0.769 (inactive) | 0.948 (inactive) | 0.232 | 1.26 | -0.144 | 0.0479 | -0.491 | 0.253 | -0.198 | 0.836 (inactive) | -0.156 | -1 | 1.06 (inactive)
3 | COC(=O)c1c(CC[C@@H](CO)NC(=O)N[C@H](Cc2ccccc2)Cn2cc(-c3ccccc3N)nn2)oc(C(C)=O)c1C(=O)OC | 0.144 (inactive) | 0.5 | 29.7 (active) | 15.5 (active) | 0.845 (inactive) | 1.73 (inactive) | 0.211 | -2.69 (inactive) | 0.681 (inactive) | 1.74 | 0.238 | 0.475 | 0.169 | -0.0234 | 0.229 | -0.864 | -0.474 (inactive) | -0.415 | 0.65 | -0.0935 (inactive)
4 | CCCCCN1CC=CC23O[C@@H]4C=CCOC(=O)[C@@H]4[C@H]2C(=O)N(C(CO)C(C)C)[C@@H]3C1=O (stereo not given in full) | 0.374 (inactive) | -0.0479 | 0.901 (inactive) | 0.661 (inactive) | 0.445 (inactive) | 0.307 (inactive) | -0.0997 | 0.965 (inactive) | 0.694 (inactive) | 1.24 | -0.0343 | -0.372 | -0.0721 | 0.949 | 0.12 | -0.794 | 0.196 (inactive) | -0.0576 | 0.782 | 0.0963 (inactive)
5 | CC(C)NC(=O)[C@@]1(C)c2ccccc2C(=O)N(Cc2cc(F)cc(C(F)(F)F)c2)[C@H]1c1ccc(CO)cc1 | 0.0051 (inactive) | -0.21 | 7.03 (inactive) | 0.429 (inactive) | 0.943 (inactive) | 0.0608 (inactive) | -0.191 | 0.162 (inactive) | 0.696 (inactive) | -0.117 | 0.0549 | -0.866 | -0.135 | -0.0517 | 0.223 | 0.863 | -0.327 (inactive) | 0.102 | -0.542 | 0.166 (inactive)
6 | Cc1ccc(S[C@]2(C(=O)O)CC(=O)N(Cc3ccccc3)[C@@H]2c2ccc(CO)cc2I)cc1 | -0.308 (inactive) | 0.157 | 13.9 (active) | 2.07 (inactive) | 1.47 (inactive) | 0.842 (inactive) | -0.31 | 1.71 (inactive) | -2.26 (inactive) | 0.38 | 0.282 | 0.181 | 0.0583 | -2.82 | -2.03 | -0.862 | -0.486 (inactive) | -0.551 | -0.967 | 0.682 (inactive)
7 | O=C1[C@H]2[C@H]3[C@H](O)[C@H](O)CC(=NO[C@@H]4O[C@H](CO)[C@@H](O)[C@H](O)[C@H]4O)[C@@H]3CC[C@H]2C(=O)N1c1ccc(F)cc1F | 0.178 (inactive) | -0.0145 | -0.219 (inactive) | 0.363 (inactive) | -0.444 (inactive) | 0.205 (inactive) | -0.709 | 0.455 (inactive) | 0.199 (inactive) | -0.606 | -0.234 | 0.269 | -0.87 | 0.506 | -0.165 | 0.717 | 0.738 (inactive) | -0.079 | 0.256 | -0.126 (inactive)
8 | CC(C)=CCCC(C)=CCON=C1[C@H]2CCn3c(=O)n(C)c(=O)n3[C@H]2[C@H](O)[C@@H]2O[C@H]12 | 0.459 (inactive) | -0.115 | 0.306 (inactive) | 0.197 (inactive) | 0.0128 (inactive) | 0.0078 (inactive) | -0.48 | -2.6 (inactive) | 0.0699 (inactive) | 0.43 | 0.717 | -0.326 | 1.11 | 0.114 | -0.183 | 0.46 | -0.14 (inactive) | -0.2 | -0.731 | -0.83 (inactive)
9 | COC(=O)CC1OC1[C@H](C)[C@@H](OC)C(C)C (stereo not given in full) | 0.547 (inactive) | -0.0186 | 2.66 (inactive) | -0.0353 (inactive) | -0.324 (inactive) | -0.146 (inactive) | 0.0023 | -1.33 (inactive) | -1.67 (inactive) | -1.45 | 0.285 | 0.0498 | 1.66 | -3.45 | 0.045 | 1.74 | 0.269 (inactive) | 0.666 | -0.796 | -0.292 (inactive)
